# Tests used:
# Experiment in all cases: DAPPL (digital affinity profiling via proximity ligation, sequencing); 10 mM Tris-HCl pH 7.5, 50 mM NaCl, 1 mM DTT, 4% glycerol, room temperature, 30 min; GST-TFs on glutathione beads, 16-mer random dsDNA library, 0.1% formaldehyde crosslink after washing; high values mean tight binding
# FLI1 = biological target: T1, FLI1 (Homo sapiens, UniProt Q01543 1-452); details: protein: recombinant; tags: N-terminal GST; dsDNA, one strand shown
# T1 sequence: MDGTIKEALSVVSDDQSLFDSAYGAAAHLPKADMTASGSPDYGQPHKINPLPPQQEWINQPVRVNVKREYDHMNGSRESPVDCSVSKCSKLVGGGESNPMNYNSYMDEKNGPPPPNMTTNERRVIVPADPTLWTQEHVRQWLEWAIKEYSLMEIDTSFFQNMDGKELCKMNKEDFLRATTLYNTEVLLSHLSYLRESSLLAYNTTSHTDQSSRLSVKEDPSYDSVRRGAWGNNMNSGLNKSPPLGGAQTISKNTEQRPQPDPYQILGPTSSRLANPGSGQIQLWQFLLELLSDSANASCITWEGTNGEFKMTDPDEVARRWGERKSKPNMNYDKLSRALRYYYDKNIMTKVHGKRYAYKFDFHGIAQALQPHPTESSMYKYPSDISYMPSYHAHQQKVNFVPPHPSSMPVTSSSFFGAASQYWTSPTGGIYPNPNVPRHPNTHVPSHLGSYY
# Method in brief: (§1)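 Beads coated with glutathione captured GST-fused human transcription factors that had been expressed in yeast, and the factors were then given DNA barcodes and pooled with a tag-only sample. The pools were incubated with 200 nmole of a random double-stranded 16-mer DNA library in Tris/NaCl/DTT/glycerol buffer for 30 min at room temperature, washed, crosslinked with 0.1% formaldehyde and proximity-ligated with BsaI/T4 ligase at 37 °C for 1 h. PCR amplification and Illumina NextSeq500 sequencing came last. Binding signal is each hexamer's read frequency for a factor divided by its frequency for the tag-only sample.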
# ELK1 = biological target: T2, ELK1 (Homo sapiens, UniProt P19419 1-428); details: protein: recombinant; tags: N-terminal GST; dsDNA, one strand shown
# T2 sequence: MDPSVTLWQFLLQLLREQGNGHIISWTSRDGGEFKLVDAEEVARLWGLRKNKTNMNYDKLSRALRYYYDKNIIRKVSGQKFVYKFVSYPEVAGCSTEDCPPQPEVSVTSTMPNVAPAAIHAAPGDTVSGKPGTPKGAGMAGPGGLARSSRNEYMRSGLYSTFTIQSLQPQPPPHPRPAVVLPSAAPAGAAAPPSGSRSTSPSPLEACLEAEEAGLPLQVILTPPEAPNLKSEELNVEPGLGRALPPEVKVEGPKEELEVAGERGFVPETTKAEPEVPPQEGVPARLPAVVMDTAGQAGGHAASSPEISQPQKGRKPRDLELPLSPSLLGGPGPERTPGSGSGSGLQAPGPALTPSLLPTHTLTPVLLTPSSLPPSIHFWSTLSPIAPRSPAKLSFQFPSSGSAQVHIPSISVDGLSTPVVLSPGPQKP
# Method in brief: as §1
# GABPA = biological target: T3, GABPA (Homo sapiens, UniProt Q06546 1-454); details: protein: recombinant; tags: N-terminal GST; dsDNA, one strand shown
# T3 sequence: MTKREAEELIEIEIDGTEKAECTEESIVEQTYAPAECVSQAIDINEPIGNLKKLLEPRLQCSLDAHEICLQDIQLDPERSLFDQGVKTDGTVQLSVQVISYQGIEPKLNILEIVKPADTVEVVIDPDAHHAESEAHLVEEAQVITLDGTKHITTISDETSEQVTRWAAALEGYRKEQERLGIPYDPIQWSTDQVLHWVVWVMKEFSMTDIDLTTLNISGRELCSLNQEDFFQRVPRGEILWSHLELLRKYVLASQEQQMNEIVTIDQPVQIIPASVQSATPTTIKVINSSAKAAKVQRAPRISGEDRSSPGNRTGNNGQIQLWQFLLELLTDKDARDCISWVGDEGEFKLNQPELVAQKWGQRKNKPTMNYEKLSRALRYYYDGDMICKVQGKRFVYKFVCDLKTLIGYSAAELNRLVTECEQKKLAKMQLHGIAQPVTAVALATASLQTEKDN
# Method in brief: as §1
# ERG = biological target: T4, ERG (Homo sapiens, UniProt P11308 1-479); details: protein: recombinant; tags: N-terminal GST; dsDNA, one strand shown
# T4 sequence: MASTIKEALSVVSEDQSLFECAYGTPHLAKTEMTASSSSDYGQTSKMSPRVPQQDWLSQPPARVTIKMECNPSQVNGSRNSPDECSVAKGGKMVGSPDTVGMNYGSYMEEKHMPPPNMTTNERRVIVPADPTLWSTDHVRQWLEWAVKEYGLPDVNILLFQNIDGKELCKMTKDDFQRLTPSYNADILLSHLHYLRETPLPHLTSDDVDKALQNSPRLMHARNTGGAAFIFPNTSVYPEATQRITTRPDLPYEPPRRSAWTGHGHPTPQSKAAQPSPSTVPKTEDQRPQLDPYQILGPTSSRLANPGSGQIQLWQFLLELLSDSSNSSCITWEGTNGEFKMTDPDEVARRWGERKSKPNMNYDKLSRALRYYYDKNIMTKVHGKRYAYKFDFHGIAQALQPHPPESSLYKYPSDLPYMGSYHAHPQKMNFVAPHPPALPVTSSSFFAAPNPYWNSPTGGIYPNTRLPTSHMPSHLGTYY
# Method in brief: as §1
# ELF1 = ELF1 (Homo sapiens, UniProt P32519 1-619); details: protein: recombinant; tags: N-terminal GST; dsDNA, one strand shown
# Method in brief: as §1
# EHF = biological target: T5, EHF (Homo sapiens, UniProt Q9NZC4 1-300); details: protein: recombinant; tags: N-terminal GST; dsDNA, one strand shown
# T5 sequence: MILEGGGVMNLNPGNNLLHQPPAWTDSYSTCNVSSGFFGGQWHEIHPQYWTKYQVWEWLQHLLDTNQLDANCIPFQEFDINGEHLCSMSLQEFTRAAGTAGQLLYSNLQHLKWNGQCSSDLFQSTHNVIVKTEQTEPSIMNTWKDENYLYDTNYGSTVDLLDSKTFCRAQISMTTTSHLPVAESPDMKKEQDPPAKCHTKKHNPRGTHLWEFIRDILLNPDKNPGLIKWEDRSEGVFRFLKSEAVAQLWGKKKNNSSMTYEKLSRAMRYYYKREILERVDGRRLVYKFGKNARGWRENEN
# Method in brief: as §1
# SPI1 = SPI1 (Homo sapiens, UniProt P17947 1-270); details: protein: recombinant; tags: N-terminal GST; dsDNA, one strand shown
# Method in brief: as §1
# SPIB = SPIB (Homo sapiens, UniProt Q01892 1-262); details: protein: recombinant; tags: N-terminal GST; dsDNA, one strand shown
# Method in brief: as §1
# ELK3 = biological target: T6, ELK3 (Homo sapiens, UniProt P41970 1-407); details: protein: recombinant; tags: N-terminal GST; dsDNA, one strand shown
# T6 sequence: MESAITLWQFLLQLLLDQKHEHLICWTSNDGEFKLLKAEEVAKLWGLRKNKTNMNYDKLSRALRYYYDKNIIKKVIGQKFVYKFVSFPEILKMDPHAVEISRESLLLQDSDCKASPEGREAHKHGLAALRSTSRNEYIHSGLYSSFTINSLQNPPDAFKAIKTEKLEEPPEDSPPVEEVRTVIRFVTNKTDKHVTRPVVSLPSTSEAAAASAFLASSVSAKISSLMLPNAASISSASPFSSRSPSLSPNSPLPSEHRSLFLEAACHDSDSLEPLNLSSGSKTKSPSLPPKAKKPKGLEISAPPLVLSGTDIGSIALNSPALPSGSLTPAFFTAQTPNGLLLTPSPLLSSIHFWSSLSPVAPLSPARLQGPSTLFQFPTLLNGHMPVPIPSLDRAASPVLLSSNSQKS
# Method in brief: as §1
# FEV = biological target: T7, FEV (Homo sapiens, UniProt Q99581 1-238); details: protein: recombinant; tags: N-terminal GST; dsDNA, one strand shown
# T7 sequence: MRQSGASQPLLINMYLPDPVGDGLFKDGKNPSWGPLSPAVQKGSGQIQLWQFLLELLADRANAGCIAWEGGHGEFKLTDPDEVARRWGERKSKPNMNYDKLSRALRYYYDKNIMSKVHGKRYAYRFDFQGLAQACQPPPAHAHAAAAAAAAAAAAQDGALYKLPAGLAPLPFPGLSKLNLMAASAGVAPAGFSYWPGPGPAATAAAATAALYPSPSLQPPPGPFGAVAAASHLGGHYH
# Method in brief: as §1
# ETV5 = ETV5 (Homo sapiens, UniProt P41161 1-510); details: protein: recombinant; tags: N-terminal GST; dsDNA, one strand shown
# Method in brief: as §1
# HSF1 = HSF1 (Homo sapiens, UniProt Q00613 1-529); details: protein: recombinant; tags: N-terminal GST; chain copies: 3; dsDNA, one strand shown
# Method in brief: as §1
# SPIC = biological target: T8, SPIC (Homo sapiens, UniProt Q8N5J4 1-248); details: protein: recombinant; tags: N-terminal GST; dsDNA, one strand shown
# T8 sequence: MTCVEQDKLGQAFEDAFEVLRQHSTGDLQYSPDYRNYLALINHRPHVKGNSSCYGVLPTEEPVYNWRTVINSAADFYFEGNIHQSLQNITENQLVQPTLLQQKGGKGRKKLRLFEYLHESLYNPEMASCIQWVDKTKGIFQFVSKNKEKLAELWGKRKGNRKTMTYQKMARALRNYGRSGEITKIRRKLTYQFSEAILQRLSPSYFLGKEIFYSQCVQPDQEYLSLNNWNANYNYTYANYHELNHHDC
# Method in brief: as §1
# ELF4 = ELF4 (Homo sapiens, UniProt Q99607 1-663); details: protein: recombinant; tags: N-terminal GST; dsDNA, one strand shown
# Method in brief: as §1
# ELK4 = biological target: T9, ELK4 (Homo sapiens, UniProt P28324-2 1-405); details: protein: recombinant; tags: N-terminal GST; dsDNA, one strand shown
# T9 sequence: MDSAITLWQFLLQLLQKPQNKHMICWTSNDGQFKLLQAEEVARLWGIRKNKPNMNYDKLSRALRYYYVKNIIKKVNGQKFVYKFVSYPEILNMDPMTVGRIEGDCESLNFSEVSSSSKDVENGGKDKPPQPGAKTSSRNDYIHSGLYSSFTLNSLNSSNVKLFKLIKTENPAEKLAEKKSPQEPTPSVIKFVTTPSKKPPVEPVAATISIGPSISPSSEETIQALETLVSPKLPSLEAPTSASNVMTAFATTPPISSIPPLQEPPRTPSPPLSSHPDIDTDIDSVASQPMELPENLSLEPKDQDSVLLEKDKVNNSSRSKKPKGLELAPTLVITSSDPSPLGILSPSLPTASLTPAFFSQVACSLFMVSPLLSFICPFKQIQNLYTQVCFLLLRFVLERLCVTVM
# Method in brief: as §1
# ETV2 = biological target: T10, ETV2 (Homo sapiens, UniProt O00321 1-342); details: protein: recombinant; tags: N-terminal GST; dsDNA, one strand shown
# T10 sequence: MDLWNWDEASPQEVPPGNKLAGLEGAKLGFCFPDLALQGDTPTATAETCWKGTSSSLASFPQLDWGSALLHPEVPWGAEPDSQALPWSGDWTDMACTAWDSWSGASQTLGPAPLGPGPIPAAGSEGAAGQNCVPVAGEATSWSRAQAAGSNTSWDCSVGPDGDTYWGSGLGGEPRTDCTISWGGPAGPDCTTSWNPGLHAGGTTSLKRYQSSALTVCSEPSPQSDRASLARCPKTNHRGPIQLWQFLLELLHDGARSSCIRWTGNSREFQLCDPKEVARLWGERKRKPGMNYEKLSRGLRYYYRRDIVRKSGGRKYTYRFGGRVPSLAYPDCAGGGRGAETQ
# Method in brief: as §1
# ELF3 = biological target: T11, ELF3 (Homo sapiens, UniProt P78545 1-371); details: protein: recombinant; tags: N-terminal GST; dsDNA, one strand shown
# T11 sequence: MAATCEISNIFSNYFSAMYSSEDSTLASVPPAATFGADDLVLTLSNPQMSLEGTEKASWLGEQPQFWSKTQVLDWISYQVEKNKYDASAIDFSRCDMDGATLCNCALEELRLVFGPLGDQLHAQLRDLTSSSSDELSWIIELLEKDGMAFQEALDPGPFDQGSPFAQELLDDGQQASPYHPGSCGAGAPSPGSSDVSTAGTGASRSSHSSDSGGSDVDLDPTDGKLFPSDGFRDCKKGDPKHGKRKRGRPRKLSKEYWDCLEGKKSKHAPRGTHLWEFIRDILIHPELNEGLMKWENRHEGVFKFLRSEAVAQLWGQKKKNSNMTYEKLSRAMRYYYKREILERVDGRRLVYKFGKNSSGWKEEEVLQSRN
# Method in brief: as §1
# CRX = CRX (Homo sapiens, UniProt O43186 1-299); details: protein: recombinant; tags: N-terminal GST; dsDNA, one strand shown
# Method in brief: as §1
# ETV1 = ETV1 (Homo sapiens, UniProt P50549 1-477); details: protein: recombinant; tags: N-terminal GST; dsDNA, one strand shown
# Method in brief: as §1
# ETV5, sequence (P41161 whole entry): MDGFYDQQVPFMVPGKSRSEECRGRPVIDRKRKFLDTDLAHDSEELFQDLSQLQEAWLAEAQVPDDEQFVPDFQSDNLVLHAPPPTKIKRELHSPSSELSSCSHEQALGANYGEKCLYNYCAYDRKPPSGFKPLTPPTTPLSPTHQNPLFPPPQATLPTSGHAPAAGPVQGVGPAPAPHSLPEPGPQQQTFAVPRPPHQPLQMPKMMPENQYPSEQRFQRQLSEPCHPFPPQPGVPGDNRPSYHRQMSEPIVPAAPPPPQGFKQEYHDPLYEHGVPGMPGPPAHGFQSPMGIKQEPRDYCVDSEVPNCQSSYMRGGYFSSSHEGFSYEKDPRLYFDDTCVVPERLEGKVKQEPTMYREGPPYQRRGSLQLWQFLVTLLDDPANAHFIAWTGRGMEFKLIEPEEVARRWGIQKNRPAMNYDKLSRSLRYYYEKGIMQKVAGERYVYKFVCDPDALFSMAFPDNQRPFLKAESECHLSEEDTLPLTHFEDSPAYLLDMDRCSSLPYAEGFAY
# ELF1, sequence (P32519 whole entry): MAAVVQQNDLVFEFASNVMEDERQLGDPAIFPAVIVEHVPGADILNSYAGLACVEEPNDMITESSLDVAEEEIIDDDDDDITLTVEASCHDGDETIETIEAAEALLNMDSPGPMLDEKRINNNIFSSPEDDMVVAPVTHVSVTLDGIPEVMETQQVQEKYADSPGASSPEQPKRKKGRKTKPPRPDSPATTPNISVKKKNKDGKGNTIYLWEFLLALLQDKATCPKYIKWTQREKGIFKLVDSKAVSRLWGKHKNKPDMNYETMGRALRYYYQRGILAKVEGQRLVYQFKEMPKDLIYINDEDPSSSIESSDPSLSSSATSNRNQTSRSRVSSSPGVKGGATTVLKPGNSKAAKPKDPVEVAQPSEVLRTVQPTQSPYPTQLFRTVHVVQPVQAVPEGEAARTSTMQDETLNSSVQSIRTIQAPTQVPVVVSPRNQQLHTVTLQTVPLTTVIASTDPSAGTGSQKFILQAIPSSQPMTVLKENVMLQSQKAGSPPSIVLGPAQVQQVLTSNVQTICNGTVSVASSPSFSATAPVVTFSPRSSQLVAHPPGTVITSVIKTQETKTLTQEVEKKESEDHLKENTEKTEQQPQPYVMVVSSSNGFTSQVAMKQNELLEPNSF
# ETV1, sequence (P50549 whole entry): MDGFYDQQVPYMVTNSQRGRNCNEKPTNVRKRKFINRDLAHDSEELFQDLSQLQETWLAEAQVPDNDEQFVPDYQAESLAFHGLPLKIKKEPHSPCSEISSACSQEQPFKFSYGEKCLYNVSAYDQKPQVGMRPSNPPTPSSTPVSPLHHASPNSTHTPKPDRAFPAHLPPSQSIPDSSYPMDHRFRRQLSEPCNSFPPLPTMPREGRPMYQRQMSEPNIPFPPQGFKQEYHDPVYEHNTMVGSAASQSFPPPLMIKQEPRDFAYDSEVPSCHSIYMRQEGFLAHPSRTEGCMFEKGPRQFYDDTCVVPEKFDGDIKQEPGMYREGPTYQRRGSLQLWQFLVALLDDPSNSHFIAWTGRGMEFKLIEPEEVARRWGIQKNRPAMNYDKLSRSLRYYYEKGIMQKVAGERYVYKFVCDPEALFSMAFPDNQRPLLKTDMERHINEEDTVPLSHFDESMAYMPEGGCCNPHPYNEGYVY
# ELF4, sequence (Q99607 whole entry): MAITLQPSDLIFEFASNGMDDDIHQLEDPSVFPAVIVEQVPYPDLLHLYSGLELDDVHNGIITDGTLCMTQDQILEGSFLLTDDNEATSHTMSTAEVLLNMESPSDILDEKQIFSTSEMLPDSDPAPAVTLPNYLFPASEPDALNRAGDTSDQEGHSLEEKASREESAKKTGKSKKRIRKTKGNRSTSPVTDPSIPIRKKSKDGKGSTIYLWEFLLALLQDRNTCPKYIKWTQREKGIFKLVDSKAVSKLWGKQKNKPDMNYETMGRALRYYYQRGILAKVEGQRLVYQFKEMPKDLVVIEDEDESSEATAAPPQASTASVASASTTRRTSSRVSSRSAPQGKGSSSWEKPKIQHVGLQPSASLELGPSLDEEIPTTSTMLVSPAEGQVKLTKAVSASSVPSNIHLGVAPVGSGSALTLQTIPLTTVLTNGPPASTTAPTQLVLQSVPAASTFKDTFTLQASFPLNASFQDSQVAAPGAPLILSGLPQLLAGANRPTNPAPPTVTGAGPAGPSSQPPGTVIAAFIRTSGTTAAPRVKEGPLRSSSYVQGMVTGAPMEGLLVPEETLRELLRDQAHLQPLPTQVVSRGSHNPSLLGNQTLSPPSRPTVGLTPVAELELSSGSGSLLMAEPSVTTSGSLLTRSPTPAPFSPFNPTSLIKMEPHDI
# CRX, sequence (O43186 whole entry): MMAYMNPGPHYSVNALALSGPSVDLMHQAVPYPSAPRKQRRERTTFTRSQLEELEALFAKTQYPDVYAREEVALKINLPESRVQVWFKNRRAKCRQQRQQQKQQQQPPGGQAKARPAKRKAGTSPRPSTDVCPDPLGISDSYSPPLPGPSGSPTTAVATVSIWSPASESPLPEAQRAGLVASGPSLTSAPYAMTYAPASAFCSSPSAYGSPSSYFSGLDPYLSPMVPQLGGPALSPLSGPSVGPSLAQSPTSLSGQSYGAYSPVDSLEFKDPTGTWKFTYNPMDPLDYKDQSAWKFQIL
# HSF1, sequence (Q00613 whole entry): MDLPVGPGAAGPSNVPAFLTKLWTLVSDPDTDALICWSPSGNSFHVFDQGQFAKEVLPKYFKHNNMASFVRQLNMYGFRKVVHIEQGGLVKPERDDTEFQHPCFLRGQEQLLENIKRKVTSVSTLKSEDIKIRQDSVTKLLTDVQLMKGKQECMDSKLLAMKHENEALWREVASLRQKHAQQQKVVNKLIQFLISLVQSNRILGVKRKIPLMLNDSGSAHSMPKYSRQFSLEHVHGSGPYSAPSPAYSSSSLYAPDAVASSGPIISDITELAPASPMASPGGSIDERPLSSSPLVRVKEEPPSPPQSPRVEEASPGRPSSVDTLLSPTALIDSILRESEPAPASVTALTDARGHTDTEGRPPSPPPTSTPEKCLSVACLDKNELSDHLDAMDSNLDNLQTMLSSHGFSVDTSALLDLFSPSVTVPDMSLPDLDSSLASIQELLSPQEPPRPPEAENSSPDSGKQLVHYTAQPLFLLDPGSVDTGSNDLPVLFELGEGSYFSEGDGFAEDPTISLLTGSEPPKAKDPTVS
# SPIB, sequence (Q01892 whole entry): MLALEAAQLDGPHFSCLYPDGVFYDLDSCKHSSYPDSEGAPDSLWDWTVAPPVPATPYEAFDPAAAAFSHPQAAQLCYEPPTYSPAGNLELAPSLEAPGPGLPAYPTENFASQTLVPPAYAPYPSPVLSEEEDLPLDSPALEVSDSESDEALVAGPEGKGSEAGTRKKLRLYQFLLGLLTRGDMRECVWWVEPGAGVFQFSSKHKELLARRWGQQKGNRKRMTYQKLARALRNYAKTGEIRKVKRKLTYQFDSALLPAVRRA
sequence,measurement,setting,value
TTATTG,binding signal,FLI1,"1.24 fold enrichment (6-mer frequency, TF over GST control)"
same,binding signal,ELK1,"1.27 fold enrichment (6-mer frequency, TF over GST control)"
same,binding signal,GABPA,"1.28 fold enrichment (6-mer frequency, TF over GST control)"
same,binding signal,ERG,"1.24 fold enrichment (6-mer frequency, TF over GST control)"
same,binding signal,ELF1,"1.3 fold enrichment (6-mer frequency, TF over GST control)"
same,binding signal,EHF,"1.29 fold enrichment (6-mer frequency, TF over GST control)"
same,binding signal,SPI1,"1.18 fold enrichment (6-mer frequency, TF over GST control)"
same,binding signal,SPIB,"1.31 fold enrichment (6-mer frequency, TF over GST control)"
same,binding signal,ELK3,"1.38 fold enrichment (6-mer frequency, TF over GST control)"
same,binding signal,FEV,"1.28 fold enrichment (6-mer frequency, TF over GST control)"
same,binding signal,ETV5,"1.32 fold enrichment (6-mer frequency, TF over GST control)"
same,binding signal,HSF1,"1.71 fold enrichment (6-mer frequency, TF over GST control)"
same,binding signal,SPIC,"1.29 fold enrichment (6-mer frequency, TF over GST control)"
same,binding signal,ELF4,"1.36 fold enrichment (6-mer frequency, TF over GST control)"
same,binding signal,ELK4,"1.43 fold enrichment (6-mer frequency, TF over GST control)"
same,binding signal,ETV2,"1.33 fold enrichment (6-mer frequency, TF over GST control)"
same,binding signal,ELF3,"1.35 fold enrichment (6-mer frequency, TF over GST control)"
same,binding signal,CRX,"2.35 fold enrichment (6-mer frequency, TF over GST control)"
same,binding signal,ETV1,"1.24 fold enrichment (6-mer frequency, TF over GST control)"

# From paper PMC7862700, “An all-to-all approach to the identification of sequence-specific readers for epigenetic DNA modifications on cytosine”
